# Test results taken from PubChem BioAssay (Tox21).
# Several values for one entry are separate records, joined by “and”; a condition that tells them apart may be missing. Equal values may be shown once. Records with an inconclusive call do not appear. Entries that show only a call come without a potency. More than one record can exist for a structure, and the calls need not agree. Activity calls are given as the source filed them. Unless noted, the call rests on the fitted dose curve; in most records, active means well fitted curve in the direction sought with a large enough effect in the repeat runs; inconclusive means weak or mixed curves; inactive means no such curve, though single readings can be large; an effect the other way counts as inactive or inconclusive.
# Columns and labels:
# [1] = qHTS assay for small molecules that induce genotoxicity in human embryonic kidney cells expressing luciferase-tagged ATAD5 (AID 651632); further: nearly all actives have a fitted effect of over 15% in size; further: potency means the concentration at half of the fitted maximal effect
# In short: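 HEK293T cells carrying luciferase-tagged ATAD5 were given compound or DMSO vehicle and incubated 16 hr at 37C, 5% CO2. Luciferase activity was read after 30 min at room temperature with Amplite; a rise signals genotoxic stress.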
# [2] = qHTS assay for small molecule agonists of the p53 signaling pathway - cell viability (AID 651633; calls by dose curve; further: nearly all actives have a fitted effect of over 30% in size; further: potency means the concentration at half of the fitted maximal effect)
# In short: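 p53RE-bla cells were treated with compound for 16 hours at 37 C. Cytotoxicity was then measured as CellTiter-Glo luminescence after 30 min at room temperature.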
# [3] = qHTS assay for small molecules that induce genotoxicity in human embryonic kidney cells expressing luciferase-tagged ATAD5 - cell viability (AID 651634; calls by dose curve; further: nearly all actives have a fitted effect of over 25% in size; further: potency means the concentration at half of the fitted maximal effect)
# In short: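 HEK293T cells carrying luciferase-tagged ATAD5, 2,000 cells/well, exposed to compound for 15.5 hr at 37C. Viability read as live-cell protease activity by CellTiter-Fluor fluorescence after 30 min at 37C.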
# [4] = qHTS assay for small molecule disruptors of the mitochondrial membrane potential - cell viability (AID 720634; calls by dose curve; further: nearly all actives have a fitted effect of over 20% in size; further: potency means the concentration at half of the fitted maximal effect)
# In short: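 HepG2 cells, 2,000 per well, attached overnight, then treated 1 hr at 37 C, 5% CO2. Viability read as ATP by CellTiter-Glo luminescence after 30 min at room temperature. Read in the same wells as the m-MPI membrane-potential dye assay.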
# [5] = qHTS assay to test for compound auto fluorescence at 590 nm (red) in HepG2 cells (AID 720674)
# In short: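 Seeding: 2,000 HepG2 cells/well, MEM/10% FBS, overnight 37 C. Dosing: compound vs DMSO. Incubation: 1 hr, 37 C, 5% CO2. Read: fluorescence 540 ex/590 em, Rose Bengal sodium as red reference.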
# [6] = qHTS assay to test for compound auto fluorescence at 535 nm (green) in HepG2 cells (AID 720675)
# [7] = qHTS assay to test for compound auto fluorescence at 460 nm (blue) in HEK293 cells (AID 720678)
# In short: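 HEK293 cells (2,000 per well, medium with 10% dialyzed FBS) attached for 4-5 hr at 37C, then received compound and stood overnight at 37C, 5% CO2. Blue fluorescence was read at Ex/Em 405/460 nm and expressed relative to triamterene.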
# [8] = qHTS assay to test for compound auto fluorescence at 590 nm (red) in HEK293 cells (AID 720679)
# In short: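 HEK293 cells (2,000/well, medium with 10% dialyzed FBS) attached for 4-5 hr at 37C, received 23 nL compound and were incubated overnight at 37C, 5% CO2. Red fluorescence was then read at 540/590nm Ex/Em, referenced to Rose Bengal sodium.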
# [9] = qHTS assay to test for compound auto fluorescence at 535 nm (green) in HEK293 cells (AID 720680)
# [10] = qHTS assay to test for compound auto fluorescence at 460 nm (blue) in HEK293 cell free culture (AID 720681)
# In short: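 Compounds were added to cell-free DMEM with 10% FBS and fluorescence read directly. The blue channel used 405 nm excitation and 460 nm emission, with triamterene as the reference fluorophore.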
# [11] = qHTS assay to test for compound auto fluorescence at 535 nm (green) in HEK293 cell free culture (AID 720682)
# In short: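 Cell-free medium (DMEM, 10% FBS) receives compound or DMSO by pintool. Plate read directly at Ex 485/Em 535 nm. Signal converted to fluorescein equivalency.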
# [12] = qHTS assay to test for compound auto fluorescence at 590 nm (red) in HEK293 cell free culture (AID 720683)
# In short: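 Cell-free wells of DMEM with 10% FBS received compound, and intrinsic fluorescence was read at excitation/emission 540/590 nm. Values expressed as equivalence to Rose Bengal sodium.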
# [13] = qHTS assay to test for compound auto fluorescence at 590 nm (red) in HepG2 cell free culture (AID 720684)
# In short: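 Compound was pinned into wells holding MEM with 10% FBS and no cells, and red fluorescence was read at Ex/Em 540/590 nm. Signal is expressed as auto fluorescence equivalency relative to Rose Bengal sodium.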
# [14] = qHTS assay to test for compound auto fluorescence at 460 nm (blue) in HepG2 cell free culture (AID 720685)
# In short: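 Compound (23 nL) or DMSO pinned into cell-free MEM with 10% FBS; blue fluorescence read at 405/460 nm excitation/emission, expressed as auto-fluorescence equivalency to triamterene.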
# [15] = qHTS assay to test for compound auto fluorescence at 535 nm (green) in HepG2 cell free culture (AID 720686)
# [16] = qHTS assay to test for compound auto fluorescence at 460 nm (blue) in HepG2 cells (AID 720687)
# In short: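 HepG2 cells in MEM with 10% FBS, attached overnight at 37 C, were exposed to compound or DMSO for 1 hr at 37 C, 5% CO2. Blue fluorescence was read at 405/460 nm, with triamterene as reference fluorophore.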
# [17] = target: Glucocorticoid receptor (Homo sapiens) (UniProt P04150); test: qHTS assay to identify small molecule agonists of the glucocorticoid receptor (GR) signaling pathway (AID 720691; active means well fitted activation curve with a large enough effect in the signal ratio in the repeat runs, not every such curve was filed as active; the % refers to the signal ratio)
# In short: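 GR-bla HeLa cells carrying a GRE-driven beta-lactamase reporter, exposed to compounds for 18 h at 37 C. Reporter activation read as fluorescence after 2 h with LiveBLAzer B/G FRET substrate at room temperature.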
# [18] = target: Glucocorticoid receptor (Homo sapiens) (UniProt P04150); test: qHTS assay to identify small molecule antagonists of the glucocorticoid receptor (GR) signaling pathway (AID 720692; active means well fitted inhibition curve with a large enough effect in the signal ratio in the repeat runs, not every such curve was filed as active; the % refers to the signal ratio; further: potency means the concentration at half of the fitted maximal effect)
# In short: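 GR-bla HeLa cells carrying a GRE-driven beta-lactamase reporter received compound after 4 h plating, then dexamethasone (5 nM final). After 18 h at 37C, the FRET substrate was loaded for 2 h at room temperature and fluorescence read.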
# [19] = qHTS assay for small molecule disruptors of the mitochondrial membrane potential (AID 720635); further: potency means the concentration at half of the fitted maximal effect
# In short: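 HepG2 cells exposed to compound 1 hr at 37C, then Mito-MPS dye 30 min. Ratio read of aggregate (540/590 nm) versus monomer (490/535 nm) fluorescence.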
# Glucocorticoid receptor (Homo sapiens), sequence (P04150 whole entry, looked up): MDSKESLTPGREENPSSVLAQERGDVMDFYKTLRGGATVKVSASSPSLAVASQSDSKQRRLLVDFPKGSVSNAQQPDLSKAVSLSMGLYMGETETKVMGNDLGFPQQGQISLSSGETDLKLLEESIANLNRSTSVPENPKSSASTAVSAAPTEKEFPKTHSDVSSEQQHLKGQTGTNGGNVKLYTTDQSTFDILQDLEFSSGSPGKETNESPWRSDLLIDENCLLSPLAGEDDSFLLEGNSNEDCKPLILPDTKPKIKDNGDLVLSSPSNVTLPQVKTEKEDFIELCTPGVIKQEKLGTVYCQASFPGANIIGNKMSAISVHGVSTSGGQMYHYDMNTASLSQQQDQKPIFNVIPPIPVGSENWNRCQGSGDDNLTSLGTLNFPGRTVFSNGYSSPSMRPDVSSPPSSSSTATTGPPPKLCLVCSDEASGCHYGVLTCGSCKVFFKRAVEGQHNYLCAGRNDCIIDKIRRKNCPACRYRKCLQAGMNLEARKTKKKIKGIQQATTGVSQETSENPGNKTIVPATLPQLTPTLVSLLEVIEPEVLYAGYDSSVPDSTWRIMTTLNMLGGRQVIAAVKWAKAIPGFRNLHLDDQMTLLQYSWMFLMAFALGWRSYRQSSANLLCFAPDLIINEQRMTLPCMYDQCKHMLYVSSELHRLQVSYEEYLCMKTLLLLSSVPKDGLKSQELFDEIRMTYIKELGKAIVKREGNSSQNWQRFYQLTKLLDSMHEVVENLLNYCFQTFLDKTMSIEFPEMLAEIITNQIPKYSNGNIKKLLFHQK
Structure (SMILES),Potency [1],Potency [2],Potency [3],Potency [4],outcome [5],outcome [6],Potency [7],outcome [8],outcome [9],Potency [10],outcome [11],outcome [12],outcome [13],Potency [14],outcome [15],Potency [16],outcome [17],Potency [18],Potency [19]
CCC1(c2ccc(N)cc2)CCC(=O)NC1=O (stereo not given),inactive,inactive,inactive,inactive,inactive,inactive,inactive,inactive,inactive,inactive,inactive,inactive,inactive,inactive,inactive,inactive,inactive,inactive,
Nc1ncn[nH]1,inactive,inactive,inactive,inactive,,inactive,inactive,inactive,inactive,inactive,inactive,inactive,,inactive,inactive,inactive,inactive,inactive,inactive
O=[N+]([O-])/N=C1\NCCN1Cc1ccc(Cl)nc1,inactive,inactive,inactive,inactive,inactive,inactive,inactive,inactive,inactive,inactive,inactive,inactive,,inactive,inactive,inactive,inactive,inactive,inactive
CCC[CH2][Sn]([Cl])([CH2]CCC)[CH2]CCC,inactive,687 nM (active) and 1.22 µM (active),612 nM (active) and 3.06 µM (active),1.73 µM (active) and 4.86 µM (active),inactive,inactive,inactive,inactive,inactive,inactive,inactive,inactive,inactive,inactive,inactive,inactive,,,
COP(=S)(OC)Oc1ccc(S(=O)(=O)N(C)C)cc1,inactive,inactive,inactive,inactive,inactive,inactive,inactive,inactive,inactive,inactive,inactive,inactive,inactive,inactive,inactive,inactive,inactive,inactive,
NN=C(N)N,inactive,inactive,inactive,inactive,inactive,inactive,inactive,inactive,inactive,inactive,inactive,inactive,,inactive,inactive,inactive,,,inactive
CCCCOCCOC(C)=O,inactive,inactive,inactive,inactive,inactive,inactive,inactive,inactive,inactive,inactive,inactive,inactive,inactive,inactive,inactive,inactive,inactive,inactive,53 µM (active)
C=CC(=O)OCC(CC)(COC(=O)C=C)COC(=O)C=C,7.04 µM (active),35.3 µM (active),15.8 µM (active) and 19.3 µM (active),inactive,,inactive,inactive,inactive,inactive,inactive,inactive,inactive,inactive,inactive,inactive,inactive,,,62.8 µM (active)
CN(C)c1nc(=O)n(C2CCCCC2)c(=O)n1C,inactive,inactive,inactive,inactive,inactive,inactive,inactive,inactive,inactive,inactive,inactive,inactive,inactive,inactive,inactive,inactive,,,
CCOS(=O)(=O)OCC,inactive,inactive,inactive,inactive,,inactive,inactive,inactive,inactive,inactive,inactive,inactive,inactive,inactive,inactive,inactive,inactive,inactive,inactive
Clc1cccc(C(Cl)(Cl)Cl)n1,inactive,inactive,inactive,inactive,inactive,inactive,inactive,inactive,inactive,inactive,inactive,inactive,,inactive,inactive,inactive,,,
CCOP(=S)(OCC)SCn1c(=O)oc2cc(Cl)ccc21,inactive,inactive,inactive,54.5 µM (active),inactive,inactive,inactive,inactive,inactive,inactive,inactive,inactive,inactive,inactive,inactive,inactive,inactive,inactive,
Cc1cccc(N=Nc2ccc(N(C)C)cc2)c1,986 nM (active) and 1.93 µM (active),inactive,35 µM (active) and 27.3 µM (active),19.7 µM (active) and 21.7 µM (active),inactive,inactive,inactive,inactive,inactive,inactive,inactive,inactive,inactive,inactive,inactive,inactive,inactive,,
CCCCOC(=O)COC(=O)c1ccccc1C(=O)OCCCC,inactive,inactive,inactive,inactive,,inactive,inactive,inactive,inactive,inactive,inactive,inactive,inactive,inactive,inactive,inactive,inactive,inactive,inactive
Clc1ccc(C(Cl)(Cl)Cl)cc1,inactive,inactive,inactive,inactive,,inactive,inactive,inactive,inactive,inactive,inactive,inactive,inactive,inactive,inactive,inactive,inactive,inactive,inactive
O=C(O)c1nn(Cc2ccc(Cl)cc2Cl)c2ccccc12,inactive,inactive,inactive,inactive,inactive,inactive,inactive,inactive,inactive,inactive,inactive,inactive,,inactive,inactive,inactive,inactive,inactive and 43.4 µM (active),
